Data as given in PubChem BioAssay (EPA / NIEHS).
Active and inactive are the calls of the source. The calls were made as follows: active = hit-call score of the fitted dose curve at least 0.9, where 1 is the maximum; inactive = score below 0.9.

Read-out: CYP2E1 (gene 1571)
Assay: LTEA_HepaRG_CYP2E1: Life Technologies and Expression Analysis (LTEA) Assay for CYP2E1 using HepaRG (AID 2283485)
Conditions: mRNA level, 48 h; actives raise or lower the signal
Experimental: LTEA_HepaRG is a cell based, multiplexed-readout assay that uses HepaRG, a human liver cell line, with measurements taken at 48 hours after chemical dosing on a 96-well plate.LTEA_HepaRG_CYP2E1 is one of 102 assay component(s) measured in the LTEA HepaRG cell culture assay. It is a marker of NR mediated metabolism.Data from the assay component LTEA_HepaRG_CYP2E1 was analyzed into 1 endpoint. This assay endpoint, LTEA_HepaRG_CYP2E1, was analyzed with bidirectional fitting relative to DMSO as the negative control and baseline of activity. Using a type of inducible reporter, measures of mRNA induction for gain or loss-of-signal activity can be used to understand regulation of transcription factor activity. To generalize the intended target to other relatable targets, this assay endpoint is annotated to the cyp intended target family, where the subfamily is xenobiotic metabolism.
A total of 1060 chemcials from the ToxCast library were tested in eight-point concentration-response experiments. Cell culture and cytotoxicity assays were conducted at Thermo Fisher Scientific's Custom Services facility (Madison, WI). A single lot of human HepaRG cells (Thermo Fisher Scientific, Frederick, MD) was used for the cell culture experiments. 96-well format collagen type I coated plates of human HepaRG cells were prepared using established methods. Briefly, cryopreserved HepaRG cells were thawed, plated at a density of approximately 100,000 cells/well in HepaRG Thaw, Plate, and General Purpose media (HPRG770, Thermo Fisher Scientific), and incubated for 48 hours. 0.5% DMSO was selected as vehicle control to balance the requisite need of DMSO in HepaRG cultures to maintain differentiation (for example, baseline metabolism, proportions of hepatocytes vs. cholangiocytes), while enabling further hepatic receptor pathway activation (for example, PXR and CAR) in response to chemical exposure. 48 hours after plating, the culture medium was replaced with HepaRG Serum-Free Incudtion Media. Cells were exposed to each test chemical in duplicate and maintained in CO2 incubators for another 48 hours. Chemical plates were thawed to room temperature and 200x concentrations of treatment groups were prepared. 8-point conentration-reponse curves were made with the highest exposure at 100 uM, followed by half-log dilutions, all in 0.5% DMSO. Each test plate contained variouse controls, induction positive controls (1mM phenobarbital), cytotoxicity positive controls ([…] aflatoxin B1), vehicle controls (0.5% DMSO), and total lysis controls (0.5% DMSO). Cell morphology images were taken using an Essen IncuCyte FLR automated microscope, with six 96-well plates imaged in about 24 minutes. Images were captured and exported and JPEG files. Spent culture media was transfered to black-well plates for the LDH assay, and remaining media was sorted at -80 C for later use. Cells were treated with RLT buffer and frozen until shipped for gene expression analysis. Total RNA was isolated from the cell suspension in 75 uL of Buffer RLT (Qiagen, Germantown, MD 20874) by Quintiles/Expression Analysis (Durham, NC) using a custom isolation procedure. Total RNA from each plate well was transferred to a preamplification plate. Fluidigm's 96.96 Dynamic ArrayTM (Fluidigm, Amsterdam, the Netherlands) technology was used for gene expression analyses by quantitative reverse transcription polymerase chain reaction (qRT-PCR, performed by Quintiles/Expression Analysis, Durham, NC)89. Standard TaqManTM Assays (Applied Biosystems/ThermoFisher Scientific, Foster City, CA) were used to assess the expression of 93 genes selected based on their selectivity and sensitivity to important hepatic receptors known to be modulated by environmental chemicals; importance in human hepatocyte functionality; and hepatotoxicity. […]

Compound	outcome	AC50
CCN(CC)c1ccccc1	inactive	
CCCCN(CCCC)N=O	inactive	
CCCCCCCc1ccc(O)cc1	inactive	
O=P1(N(CCCl)CCCl)NCCCO1 (stereo not given)	inactive	
O=[N+]([O-])c1ccccc1	inactive	
c1cc2c3c(cccc3c1)CC2		0.391 µM (active)
CCNc1nc(Cl)nc(NC(C)(C)C)n1		26.6 µM (active)
[N-]=[N+]=[N-]		67.1 µM (active)
CCC(C)(C)c1ccc(O)cc1	inactive	
CSC(C)(C)C=NO	inactive	
CC(Cc1ccc(OCC(=O)O)cc1)NCC(O)c1csc(C(F)(F)F)n1 (stereo not given)	inactive	
O=C(O)C1C(C(=O)O)C2(Cl)C(Cl)=C(Cl)C1(Cl)C2(Cl)Cl (stereo not given)	inactive	
c1ccc(OP(Oc2ccccc2)Oc2ccccc2)cc1	inactive	
COCCOCCO	inactive	
O=P(Oc1ccccc1)(Oc1ccccc1)Oc1ccccc1		26.2 µM (active)
CCC1(c2ccccc2)C(=O)N=C(O)NC1=O (stereo not given)	inactive	
O=C(O)C(Cl)Cl	inactive	
Nc1cc2c3c(c1)C(c1ccccc1)=N[C@@H](NC(=O)c1cccnc1)C(=O)N3CC2		12.2 µM (active)
CCCN(CCC)c1c([N+](=O)[O-])cc(C(C)C)cc1[N+](=O)[O-]		67 µM (active)
Cc1ccc([N+](=O)[O-])cc1C	inactive	

Compound	outcome	AC50
CN(C)C(=O)Cl	inactive	
Nc1ccc(Cl)cc1	inactive	
c1ccc2c(c1)Nc1ccccc1S2		66.2 µM (active)
O=[N+]([O-])c1ccc(Cl)c(Cl)c1	inactive	
ClC(Cl)(Cl)c1ccccc1	inactive	
ClC1=C(Cl)C2(Cl)C3C(Cl)C(Cl)CC3C1(Cl)C2(Cl)Cl (stereo not given)		27.7 µM (active)
CCCCc1ccccc1	inactive	
CCOP(=S)(Oc1ccc([N+](=O)[O-])cc1)c1ccccc1 (stereo not given)		37.3 µM (active)
CCOc1ccc(C(C)(C)COCc2cccc(Oc3ccccc3)c2)cc1		26 µM (active)
CC(Cl)(Cl)C(=O)O	inactive	
Cc1ccc(N)cc1N		18.6 µM (active)
ClC(Cl)c1ccccc1	inactive	
Cc1cccc(N)c1	inactive	
CCOC(=O)c1ccccc1C(=O)OCC	inactive	
CCCCN(CCCC)SN(C)C(=O)Oc1cccc2c1OC(C)(C)C2		41.5 µM (active)
CCOP(=S)(OCC)SCSCC	inactive	
OCC1CO1 (stereo not given)	inactive	
Nc1ccc2ccccc2c1		33.8 µM (active)
c1nc[nH]n1	inactive	
CCOS(=O)(=O)OCC	inactive	
